These results are taken from PubChem BioAssay (NCATS).

Inconclusive results are not listed. The source made the active and inactive calls. Calls follow the shape of the dose curve; as a rule, active = well fitted cell-killing curve with a large enough effect; inconclusive = small, poorly fitted or top-dose-only effect; inactive = no such curve, though single readings can be large or run the other way.
Potency is read from the fitted curve at half-maximal effect.

The nature of this assay: qHTS of pediatric cancer cell lines to identify multiple opportunities for drug repurposing: Confirmatory screen for SK-N-MC cells (AID 1347111).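 Also: cells exposed to compound for 48 h before the readout; nearly all actives have a fitted effect of over 70% in size.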 The following applies: SK-N-MC cell viability; series mostly up to 45.9 µM; activity change, negative = cytotoxic: at the top concentration. An excerpt: Drug repurposing or repositioning has been offered as a strategy for drug development in oncology programs. This approach has special potential for childhood cancers and other rare or orphan diseases, where the expected return on new drug development has been a disincentive to pharmaceuticals.
In this project we exploit the poly-pharmacology of drugs to discover new indications via phenotypic screening of a panel of 19 well-characterized cell lines derived from solid tumors seen in children and adolescents. The goal is to identify approved drugs with previously unrecognized anticancer properties that has the potential to reveal new mechanisms and biological processes involved in carcinogenesis or drug resistance. We employed a titration-based paradigm (quantitative high-throughput screening or qHTS), where all compounds were tested at multiple concentrations for their effect on cell viability. Concentration-response curves (CRCs) were derived directly from the primary screen, and both potency and efficacy values were used to identify compounds with robust bioactivity profiles. We screened the NIH Chemical Genomics Center (NCGC) Pharmaceutical Collection (NPC) and Mechanism Interrogation Plate (MIPE) small molecule collections of approved and investigational compounds against these cell lines; and measured metabolically active cells after 48 hours of compound treatment as a proxy for cell viability.
Assay Submitter: Nathalia J. Martinez, National Center for Advancing Translational Sciences, National Institutes of Health, Rockville, MD, USA; email: natalia.martinez@nih.gov
[1] Shen, M et al. Quantitative high-throughput phenotypic screening of pediatric cancer cell lines identifies multiple opportunities for drug repurposing. Oncotarget 2017 Dec 19;9(4):4758-4772. PMID 29435139.
The cells were obtained from University of North Carolina (UNC), Pediatric Preclinical Testing Program (PPT), and Coriell Institute (CI).
qHTS cell viability assay:
Cells were assayed in growth media at a density of 500-1,000 cells/well. Five microliters of cells were dispensed into 1,536-well, white, solid-bottom, TC-treated plates (Greiner Bio One) using a multidrop dispenser and incubated at 37 degrees C, 5% CO2, under a humidified atmosphere for 5 hours. Twenty-three nanoliters of compounds and controls (neutral control DMSO or positive control bortezomib at final concentration of 2.3 µM) were subsequently transferred by Kalypsys pintool. For primary screens, the MIPE collection was tested at 11-point dilutions (final concentrations range from 0.78 nM to 46 µM) and the NPC collection at 8-point dilutions (final concentrations range from 0.59nM to 46 µM). Compounds tested in follow-up screens were assayed at 11-point dilutions. Cells were incubated for 48 hours, followed by addition of 3 uL of CellTiter-Glo (Promega). After a 15 min incubation at room temperature, samples were analyzed for luminescence intensity using a ViewLux High-throughput CCD imager equipped with clear filters.
On to `CC(C=CC(=O)NO)=C[C@@H](C)C(=O)c1ccc(N(C)C)cc1`, for which the Potency is 185 nM (active).
Turning to `Cc1[nH]c(C=C2C(=O)Nc3ccccc32)c(C)c1CCC(=O)O`, the “activity change, negative = cytotoxic” value was -11.3% (inactive).
Turning to `COc1cccc2c1C(=O)c1c(O)c3c(c(O)c1C2=O)C[C@@](O)(C(=O)CO)C[C@@H]3O[C@H]1C[C@H](N)[C@@H](O)[C@H](C)O1`, the Potency was 165 nM (active).
For `O=C(NC1CC1)c1cccc(-c2ccc3c(NC(=O)C4CC4)n[nH]c3c2)c1`, the Potency was 8270 nM (active).
As to `COc1ccc(C=Cc2cc(OC)c(OC)c(OC)c2)cc1NC(=O)[C@H](N)CO`, the Potency is 117 nM (active).
On to `CCCCC(=O)O[C@]1(C(=O)CO)[C@@H](C)C[C@H]2[C@@H]3CCC4=CC(=O)C=C[C@]4(C)[C@@]3(F)[C@@H](O)C[C@@]21C`, for which the Potency is 18500 nM (active).
On to `CC(C)(O)Cn1c(NC(=O)c2ccc(-c3cn[nH]c3)s2)nc2cc(CN3CCOCC3)ccc21`, for which the Potency was 1310 nM (active).
On the same count and under the same terms, for `CC(C)(N)c1ccc(-c2nc3ccccc3nc2-c2ccccc2)cc1` the value was 465 nM (active); for `C[C@H](NCc1ccc2c(c1)nc(NC(=O)c1ccc(-c3cn[nH]c3)s1)n2CCc1ccccc1)C(C)(C)C`, 928 nM (active).
For `COc1cc(O)c2c(c1)C1OC1C[C@H](O)[C@H](O)C(=O)C=CC[C@H](C)OC2=O` (stereo not given in full), the Potency is 9270 nM (active).
Turning to `Cc1ccc([N+](=O)[O-])cc1S(=O)(=O)N(C)N=Cc1cnc2ccc(Br)cn12`, the Potency was 1040 nM (active).
Regarding `CC(C)NC[C@@H](C(=O)N1CCN(c2ncnc3c2[C@H](C)C[C@H]3O)CC1)c1ccc(Cl)cc1`, the Potency was 2930 nM (active).
On the same count and under the same terms, for `O=C(Nc1cc2cc[nH]c2cn1)c1ccccc1` the value was 2610 nM (active).
As to `O=C1NC(=O)[C@@H](c2cn3c4c(cccc24)CCC3)[C@H]1c1c[nH]c2ccccc12`, the Potency is 928 nM (active).
On to `COc1cc(C[C@@H](CO)[C@H](CO)Cc2ccc(O)c(OC)c2)ccc1O`, for which the Potency is 8270 nM (active).
Regarding `Cc1cnc(Nc2ccc(N3CCN(C)CC3)cc2)nc1Nc1cccc(S(=O)(=O)NC(C)(C)C)c1`, the Potency is 3290 nM (active).
For `Cn1cnc(=N)c2[nH]cnc21`, the “activity change, negative = cytotoxic” value was -15.1% (inactive).
Consider `COc1cc(OC)c(C=CS(=O)(=O)Cc2ccc(OC)c(NCC(=O)O)c2)c(OC)c1`, for which the Potency was 293 nM (active).
For `O=C(O)C[C@H](O)C[C@H](O)C=Cc1c(C2CC2)nc2ccccc2c1-c1ccc(F)cc1`, the Potency is 4650 nM (active).
`COc1cc(C=CC(=O)CC(=O)C=Cc2ccc(O)c(OC)c2)ccc1O`: the Potency was 15100 nM (active).
On the same count and under the same terms, for `CCOC(=O)C1=C(C)NC(=S)NC1c1cccc(O)c1` (stereo not given) the value was 5220 nM (active).
Consider `C[C@@]12C(=O)OC(=O)[C@@]1(C)C1CCC2O1`, for which the Potency is 6570 nM (active).
With `Oc1ccc(-c2ccc(-c3cc(Nc4cccc(CNC5CC5)c4)n[nH]3)cc2)c(O)c1`, the Potency is 827 nM (active).
For `Nc1ncn([C@@H]2O[C@H](CO)[C@@H](O)[C@@H]2O)c(=O)n1`, the Potency was 16500 nM (active).
With `CO[C@@H]1[C@@H](O)[C@H](O)[C@@H](n2c3c(Cl)cccc3c3c4c(c5c6cccc(Cl)c6[nH]c5c32)C(=O)NC4=O)O[C@@H]1CO`, the Potency is 928 nM (active).
For `COc1ccc(C[C@@H](C)[C@@H](C)Cc2ccc(OC)c(OC)c2)cc1OC`, the Potency is 10400 nM (active).
Regarding `COc1cc([C@@H]2c3cc4c(cc3[C@@H](O[C@@H]3O[C@@H]5CO[C@@H](c6cccs6)O[C@@H]5[C@H](O)[C@@H]3O)[C@H]3COC(=O)[C@H]23)OCO4)cc(OC)c1O`, the Potency is 104 nM (active).
Turning to `CC(=O)O[C@H]1C[C@@H]2CC[C@H]3[C@H]4C[C@H]([N+]5(C)CCCCC5)[C@@H](OC(C)=O)[C@@]4(C)CC[C@@H]3[C@@]2(C)C[C@H]1N1CCCCC1`, the Potency was 3290 nM (active).
`C[C@@H](Oc1ccc2[nH]nc(C=Cc3cnn(CCO)c3)c2c1)c1c(Cl)cncc1Cl`: the Potency was 2610 nM (active).
As to `COc1cccc2c1C(=O)c1c(O)c3c(c(O)c1C2=O)C[C@@](O)(C(=O)CO)C[C@H]3O[C@H]1C[C@H](N)[C@H](O)[C@H](C)O1`, the Potency was 414 nM (active).
For the compound `CN[C@@H]1C[C@H]2O[C@@](C)([C@H]1OC)n1c3ccccc3c3c4c(c5c6ccccc6n2c5c31)C(=O)N[C@H]4O`, the Potency is 233 nM (active).
With `C#CCC(Cc1cnc2nc(N)nc(N)c2n1)c1ccc(C(=O)N[C@@H](CCC(=O)O)C(=O)O)cc1` (stereo not given in full), the Potency is 52.2 nM (active).
In the case of `CC[C@@]1([C@@H]2O[C@@H]([C@H]3O[C@@](O)(CO)[C@H](C)C[C@H]3C)C[C@H]2C)CC[C@H]([C@]2(C)CC[C@]3(C[C@H](O)[C@@H](C)[C@@H]([C@@H](C)[C@@H](OC)[C@H](C)C(=O)O)O3)O2)O1`, the Potency is 229 nM (active).
As for `Cc1cc(Nc2ncc3c(n2)N(C)C(=O)N(c2cc(NC(=O)c4cccc(C(F)(F)F)c4)ccc2C)C3)n(C)n1`, the Potency is 369 nM (active).
The same measure, in the same setting: for `CCOC(=O)N1CCN([N+]([O-])=NOc2ccc([N+](=O)[O-])cc2C#N)CC1` the value was 3290 nM (active); for `COc1ccc(Nc2cc(-c3cnc(N)nc3)nc(N3CCOCC3)n2)cn1`, 6570 nM (active).
Regarding `CS(=O)(=O)N1CCc2c(-c3cnc(N)nc3)nc(N3CCOCC3)nc21`, the Potency is 2610 nM (active).
Same read-out and setting: next, `CC(C)C[C@H](NC(=O)CNC(=O)c1cc(Cl)ccc1Cl)B1OC(=O)CC(CC(=O)O)(C(=O)O)O1` (stereo not given in full): 131 nM (active); `Nc1nc2c(c(=O)[nH]1)N(C=O)[C@H](CNc1ccc(C(=O)N[C@@H](CCC(=O)O)C(=O)O)cc1)CN2`: 10400 nM (active).
On the same count and under the same terms, next, `CC(N[C@H]1CCCC[C@H]1NC(=O)c1ccc(Cl)cc1)c1cccc2ccccc12` (stereo not given in full): 2610 nM (active).
